In all, about 59,000 sequences were measured (the read-out: median about -0.00055, lowest 2% from about -2 on). The full list was thinned out, with the lowest values kept by preference.
Test: Identification of proteins required for the processing of the EWS-FLI1 nascent transcript;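 note: robust z of luciferase light less the median z of siRNAs with the same seed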
Conditions: TC32 Ewing sarcoma NR0B1-luc vs CMV-luc (EWS-FLI1 target promoter against control promoter), 48 h; screened at 20 nM (by protocol)
Outline: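 Parallel TC32-NR0B1-luc and TC32-CMV-luc reverse transfections with 20 nM siRNA in RPMI-1640/10% FBS, luciferase measured 48 h later. Seed-adjusted z-scores from normalized, z-score-MAD transformed data; AllStars negative and siGL4 controls on each plate.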

In order of falling seed-corrected z-score:
1. UCAGGAUAAAGAUUGUCGC against KDM4A  1.62
2. ACCGUUUAAACUGAGACCC against FILIP1  1.11
3. AAAUCAUAAACCAUCUUUG against OR2L2  1.05
4. UAUUUAUCUAGGCACUUCU against CENPT  0.523
5. UUCUCAGAAACUGCACGGC against SYNGR4  0.497
6. AAACGAAAAAUGAACACUC against POU3F1  0.371
7. AGCUUGAUCAUUCUAGUGC against FLJ36777  0.325
8. UAUGCGGACCAAGUUGUCU against TMEM72  0.195
9. UUGUUAAUCUGGUCAAUUG against GRM8  0.169
10. AACAUAAGAGAGACAAUGC against SYVN1  0.102
11. UUUCGAAUACCAGCUAUCC against KLHL7  0.0747
12. UACUGAAUCACUCCCUUGA against GALK1  -0.0112
13. UCGCUGACUCCAGAUAUGC against AP1G2  -0.0794
14. UAGGUGAACAUCAUGACGC against ITGB5  -0.131
15. UAAUGUAACUACUUCCAUC against TM2D1  -0.144
16. AAUCUAAUAGGAUUUGUUA against CTBP2  -0.167
17. UGAAAUUCCCGUAGAGUUC against CA11  -0.176
18. UAUUCUUAUCUGUAAUCCC against LOC646736  -0.205
19. UUCGGAACCGGAGAUCCCA against RIPK4  -0.395
20. UGCCGAGAAGUUUGGCUCC against TPBGL  -0.407
21. UGUAGUACGCUCUUGUUCU against GOLGA8EP  -0.41
22. UUUCAAUCCUUCCUCCUUA against IFNA7  -0.487
23. UCGUGGUUCUCAAUUUUGC against PKLR  -0.494
24. AUCUUUGUUGCGGAGACUG against OR2T34  -0.514
25. UCACGAACUGGACUUUACC against GRM7  -0.806
26. UCGCGGAUCAGAAAGGUGC against SOCS3  -1.04
27. UACUUUUGAUGCACUAGUC against ETAA1  -1.14
28. UCCACGAAUAGCAAUAUGC against KIDINS220  -1.19
29. UUCUUUGCACGAAUGUCCG against PRPF6  -1.74
30. AUUCUGAUCUAGGCGAUGG against C5orf15  -2.22
31. GUCAGGUAGAAGACCACAC against MRGPRG  -2.24
32. ACCUCUGCAUCUCUUGUUC against TCF23  -2.43
33. UGUUGUCAAAGAGUGAUUC against SLC2A13  -2.46
34. UGCUUUUGGAGUGCUAUGG against ANKLE1  -2.74
35. AGAUAGUACACUCAUAUGG against ZNF791  -2.77
36. AAAGGCGUAGAGGAGCUGG against TRIB3  -3.4
37. AGUAGUCACACUGUUGUGC against NXNL2  -4.17
